KCNQ2 block: inhibitors of rat KCNQ2 potassium channel. O88943. CHO-K1 KCNQ2, FluxOR thallium flux, 20 min; hits give low values. B-score at 10 µM. hit rate 1.1% among 310,000;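 active = fluorescence ratio B-score at most minus 3 library SDs, with starting brightness B-score within 2 library SDs, cut at about -5.5 in these data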
KCNQ2 enhance: KCNQ2 (rat) channel potentiation; O88943; CHO-K1 KCNQ2, FluxOR thallium flux fluorescence; hits give high values; B-score at 10 µM; hit rate 0.54% among 310,000;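 active = fluorescence ratio B-score at least 3 SD of library B-scores, with initial fluorescence B-score within 3 of them, cut at about 5.3 in these data; same plate scores as AID 2156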;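 note: B-score of peak minus minimum over baseline fluorescence ratio after K+ and Tl+ stimulus; positive B-score means potentiation of KCNQ2 with more thallium influx and brighter signal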
Numbers without * were called inactive. Sampled rows, rich in hits. Any-hit rate of the full collection: about 1.6%.

Cc1cccc(NC(=O)CSc2nccn2Cc2ccco2)c1C was read as KCNQ2 block inactive.
Screening COc1cccc(CN2CCN(C(=O)c3cc(-c4ccncc4)nc4ccc(C)cc34)CC2)c1 returned KCNQ2 block -5.86* and KCNQ2 enhance -5.86.
For Cc1cc(C(=O)CSc2nc3ccc(Cl)cc3[nH]2)c(C)n1C the results were KCNQ2 block -6.34* and KCNQ2 enhance -6.34.
CCOc1cc(-c2cn(S(=O)(=O)c3cccc4nsnc34)nc2N)cc(OCC)c1OCC was read as KCNQ2 block -6.32* and KCNQ2 enhance -6.32.
Screening COc1cccc(N(C(=O)c2csnn2)C(C(=O)NC2CCCC2)c2ccccc2)c1 (stereo not drawn) returned KCNQ2 block inactive and KCNQ2 enhance 0.87.
Screening CCN(CC)CCOC(=O)c1ccc(NC(=S)NC(=O)/C=C/c2ccco2)cc1 returned KCNQ2 block inactive.
For O=C(O)c1ccc(CN2C(=O)c3cccc4c([N+](=O)[O-])ccc(c34)C2=O)cc1 the results were KCNQ2 block -8.64* and KCNQ2 enhance -8.64.
For CCOc1ccccc1NC(=O)CN(c1ccc(OC)cc1)S(=O)(=O)c1c(C)[nH]c(=O)[nH]c1=O the results were KCNQ2 block inactive and KCNQ2 enhance 1.85.
CC(C)C(CCNC(=O)CC(Cc1ccccc1)c1ccco1)c1ccco1 (stereo not drawn) was read as KCNQ2 block -14* and KCNQ2 enhance -14.
Nc1ccc(C(=O)OCC(=O)Nc2ccc([N+](=O)[O-])cc2C(F)(F)F)cc1 was read as KCNQ2 block inactive and KCNQ2 enhance 0.41.
CC12CCC(=O)N1C(C(=O)Nc1nc3ccc(Cl)cc3s1)CS2 (stereo not drawn) was read as KCNQ2 block -6.01* and KCNQ2 enhance -6.01.
Screening COc1cccc(NC(=O)C(Cc2ccccc2)n2cccc2)c1 (stereo not drawn) returned KCNQ2 block inactive.
Screening O=C(CSc1nnc2ccccn12)Nc1ccccc1C(=O)O returned KCNQ2 block inactive and KCNQ2 enhance 0.39.
Screening CCOC(=O)c1c(NC(=O)/C=C\C(=O)O)sc(C)c1-c1ccccc1 returned KCNQ2 block inactive and KCNQ2 enhance 0.68.
CN(C(=O)COC(=O)CCc1c[nH]c2ccccc12)C(c1ccccc1)c1ccccc1 was read as KCNQ2 block -5.93* and KCNQ2 enhance -5.93.
COc1ccc(CCN2CC(C(=O)NCCc3ccccc3C(F)(F)F)CCC2=O)cc1 (stereo not drawn) was read as KCNQ2 block inactive.
COC(=O)CNC(c1ccccc1)c1cc(Br)ccc1NC(=O)OCc1ccccc1 (stereo not drawn) was read as KCNQ2 block -7.41* and KCNQ2 enhance -7.41.
Screening N=c1sccn1CC(=O)Nc1cc(S(=O)(=O)N2CCCC2)ccc1Cl returned KCNQ2 block inactive.
`O=C(CN(Cc1ccccc1)S(=O)(=O)c1ccc(F)cc1)NCCC1=CCCCC1` gave KCNQ2 block inactive.
`N#C/C(=C\c1cccnc1)C(=O)Nc1ccc(Cl)cc1` gave KCNQ2 block inactive.
Screening O=C(CCN1Cc2ccccc2C1)c1ccc2c(c1)OCCO2 returned KCNQ2 block -5.9* and KCNQ2 enhance -5.9.
For CCC(Sc1nnnn1-c1ccccc1)C(=O)NC(C)c1ccccc1 (stereo not drawn) the results were KCNQ2 block inactive.
For O=C(Nc1ccc(C(O)(C(F)(F)F)C(F)(F)F)cc1)c1ccc(Cl)c([N+](=O)[O-])c1 the results were KCNQ2 block -7* and KCNQ2 enhance -7.
For Cc1ccc(Cl)c(OCCCN(C)Cc2ccccc2)c1 the results were KCNQ2 block inactive.
Screening O=C(Nc1cccnc1)C1CCC(CNS(=O)(=O)c2cccc3nsnc23)CC1 (stereo not drawn) returned KCNQ2 block inactive and KCNQ2 enhance 0.45.
For C=CCN(c1cccc(C(F)(F)F)c1)S(=O)(=O)c1cccc(C(=O)OCC(=O)NCCC)c1 the results were KCNQ2 block inactive and KCNQ2 enhance 6.6*.
`O=C(CCS(=O)(=O)c1ccc(Cl)cc1)N1CCCc2ccccc21` gave KCNQ2 block inactive and KCNQ2 enhance 1.2.
COc1c(C(=O)Nc2ccccc2N2CCOCC2)cc2ccccc2c1Br was read as KCNQ2 block -7.47* and KCNQ2 enhance -7.47.
For O=C1N=C(N2CCCCC2)SC1=C1CCCCC1 the results were KCNQ2 block inactive and KCNQ2 enhance 0.11.
CSc1ccccc1NC(=O)Nc1cccc(Cl)c1C was read as KCNQ2 block inactive and KCNQ2 enhance 0.05.
`Cc1cc(C(=O)NC2CC(C)(C)Cc3c2cnn3-c2ccccc2C)c(C)o1` (stereo not drawn) gave KCNQ2 block -5.74* and KCNQ2 enhance -5.74.
`c1cc2ccc3ccc(CN4CCOCC4)c4ccc(c1)c2c34` gave KCNQ2 block inactive and KCNQ2 enhance 0.02.
For O=C(/C=C/c1ccccc1)N1CCN(c2ccc([N+](=O)[O-])c(N3CCOCC3)c2)CC1 the results were KCNQ2 block -6.38* and KCNQ2 enhance -6.38.
`CCCn1c(=N)n(CC(O)COc2ccc(C)cc2)c2ccccc21` (stereo not drawn) gave KCNQ2 block inactive and KCNQ2 enhance 1.52.
CC(=O)N/C(=C\c1ccccc1)C(=O)OCc1cccc(S(=O)(=O)N(C)C)c1 was read as KCNQ2 block inactive.

Source: PubChem
